Active and inactive are the calls of the source.
Legend:
[1] = tested on: Human papillomavirus type 1a protein E7 (residues 44-93); experiment: HPV1a E7 fragment binders on microarrays, primary screen, biochemical, small-molecule microarray, residues 44-93, 635 nm fluorescence (AID 1108); conditions: small-molecule microarray binding, fluorescence 635 nm; higher = more signal;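 also: E7 fragment applied at 1 µg/mL in TBST for 1 h at 4 C; score combines spot fluorescence with its signal to noise ratio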
[2] = modulators of HCV replicon luciferase signal, primary screen, HCV replication inhibitor project, Huh7 cells, luciferase reporter (AID 1109); conditions: 48 h, higher = more signal;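 also: huh7 hepatoma cells harbouring a luciferase neomycin HCV replicon reporter; luciferase luminescence as measure of HCV replicon replication; test concentration not given here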
[3] = target: Left-right determination factor 2 (Homo sapiens) (UniProt O00292); experiment: LEFTY2 binders on small-molecule microarrays, primary screen, biochemical, small-molecule microarray, 635 nm fluorescence scan (AID 1110); conditions: LEFTY2 binding, higher = more signal
[4] = target: Calmodulin-1 (Homo sapiens) (UniProt P0DP23); experiment: CALM1 binders on microarrays, EGTA buffer, profiling panel, biochemical, small-molecule microarray, Cy5-labelled CALM1 (AID 1111); conditions: Cy5-CALM1 binding fluorescence, higher = more signal;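 also: labelled calmodulin applied in Tris saline Tween buffer holding calcium plus EGTA and DTT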
[5] = target: Calmodulin-1 (Homo sapiens) (UniProt P0DP23); experiment: calcium-bound CALM1 binders on microarrays, profiling panel, artefact control for SMM control-protein annotation, biochemical, small-molecule microarray, Cy5-labelled CALM1, plus calcium (AID 1112); conditions: Cy5-CALM1 binding fluorescence, higher = more signal;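 also: score merges spot fluorescence with signal to noise from triplicate slides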
[6] = small-molecule microarray binders of probe aWnt5a, primary screen, biochemical, biotinylated probe, 635/667 nm fluorescence (AID 1113); conditions: higher = more signal;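 also: score merges 667 nm fluorescence intensity with signal-to-noise per printed feature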
[7] = small-molecule microarray binders of probe aShh, primary screen, biochemical, biotinylated probe, 635/667 nm fluorescence (AID 1114); conditions: higher = more signal;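 also: probe is biotin-labelled aShh protein from a stem cell growth factor screen; measures binding of labelled protein to compounds printed on the slide; score merges feature fluorescence at 667 nm with signal-to-noise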
[8] = small-molecule microarray binders of probe aNog, primary screen, biochemical, biotinylated probe, 635/667 nm fluorescence (AID 1115); conditions: higher = more signal;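 also: probe is biotinylated aNog protein used at 0.15 µg/mL for 1 h at 4 C; z-score combines 667 nm fluorescence of each spot with its signal to noise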
[9] = target: Torsin-1A-interacting protein 1 (Homo sapiens) (UniProt Q5JTV8); experiment: LAP1 binders from COS7 cell lysate, primary screen, small-molecule microarray, 635/667 nm fluorescence (AID 1116); conditions: COS7-hLAP1 lysate binding, 635 nm fluorescence, higher = more signal
[10] = target: Alpha-bungarotoxin (Bungarus multicinctus) (UniProt P60615); experiment: alpha-bungarotoxin binders on microarray, profiling panel, artefact control for SMM control protein annotation, biochemical, small-molecule microarray, Alexa647 label, 635/667 nm fluorescence (AID 1117); conditions: alpha-BTX-A647 binding fluorescence, higher = more signal
Albumin (Bos taurus) = Albumin (Bos taurus) (UniProt P02769); experiment: bovine serum albumin binders on microarray, profiling panel, artefact control for SMM control protein annotation, biochemical, small-molecule microarray, Alexa647 label, 635/667 nm fluorescence (AID 1118); conditions: BSA-A647 binding, fluorescence 635 nm, higher = more signal;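 also: score merges 667 nm emission intensity and signal-to-noise per printed compound spot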
[11] = small-molecule microarray binders of probe aXIP, primary screen, biochemical, NeuroSMM set, 635/667 nm fluorescence (AID 1119); conditions: higher = more signal, called active from +8 up or from −8 down;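 also: probe is the protein aXip251-270 applied at 1 µg/mL to compound-printed slides; binding of probe to printed compounds measured as 667 nm fluorescence plus signal to noise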
[12] = small-molecule binders of probe aNOTCH3, primary screen, biochemical, small-molecule microarray, 635/667 nm fluorescence (AID 1120); conditions: higher = more signal;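 also: probe is a biotin-tagged antibody raised against NOTCH3 rather than NOTCH3 protein; score merges spot fluorescence near 667 nm with spot signal to noise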
[13] = small-molecule binders of probe aNOTCH2, primary screen, biochemical, small-molecule microarray, 635/667 nm fluorescence (AID 1121); conditions: higher = more signal;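 also: score merges feature fluorescence read at 667 nm with its signal to noise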
[14] = target: Carbonic anhydrase 2 (Homo sapiens) (UniProt P00918); experiment: CAII small-molecule binders, profiling panel, biochemical, small-molecule microarray, Alexa647-labelled CAII (AID 1122); conditions: CAII-A647 binding fluorescence, higher = more signal
[15] = COS7 lysate on small-molecule microarray, probe aHis, 635 nm (AID 1123); conditions: COS7 cell lysate, fluorescence, higher = more signal;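 also: z-score combines 667nm fluorescence intensity with signal-to-noise per printed compound spot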
[16] = compound binding in COS7 lysate, probe aLAP1, primary screen, cell lysate, small-molecule microarray (AID 1124); conditions: probe aLAP1, fluorescence, higher = more signal;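 also: lysate comes from COS7 cells expressing LAP1 and is applied at 0.3 µg/mL; score merges spot fluorescence near 667 nm with signal-to-noise over triplicate slides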
Sam68 (KHDRBS1) = experiment: Sam68 small-molecule binders, primary screen, biochemical, small-molecule microarray, 635 nm fluorescence (AID 1125); conditions: small-molecule microarray binding, higher = more signal;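 also: score merges 667 nm channel intensity with signal to noise over triplicate slides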
[17] = tested on: Chordin-like protein 2 (CHRDL2); experiment: CHRDL2 small-molecule binders, primary screen, biochemical, small-molecule microarray, 635 nm fluorescence (AID 1126); conditions: small-molecule microarray binding, fluorescence 635 nm; higher = more signal;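 also: printed compound slides probed with Chrdl2 protein at 4 µg/mL for 1 h at 4 C; score merges 667 nm emission intensity with signal to noise over three replicate slides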
[18] = target: Concanavalin-A (Canavalia ensiformis) (UniProt P02866); experiment: ConA small-molecule binders, primary screen, artefact control for SMM control protein annotation, biochemical, small-molecule microarray, Alexa647 label, 635 nm (AID 1127); conditions: ConA-A647 binding fluorescence, higher = more signal;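 also: z combines 667 nm emission intensity with signal-to-noise across three replicate slides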
Concanavalin-A (Canavalia ensiformis), sequence (P02866 whole entry, looked up): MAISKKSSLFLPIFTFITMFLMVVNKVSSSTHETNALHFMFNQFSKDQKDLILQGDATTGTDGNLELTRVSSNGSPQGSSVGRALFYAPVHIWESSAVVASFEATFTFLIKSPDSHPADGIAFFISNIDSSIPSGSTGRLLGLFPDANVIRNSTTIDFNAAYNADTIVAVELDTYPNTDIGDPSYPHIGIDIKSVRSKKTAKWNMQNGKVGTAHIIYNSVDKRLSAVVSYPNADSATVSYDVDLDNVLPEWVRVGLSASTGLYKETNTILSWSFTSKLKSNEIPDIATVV

Albumin (Bos taurus), sequence (P02769 whole entry, looked up): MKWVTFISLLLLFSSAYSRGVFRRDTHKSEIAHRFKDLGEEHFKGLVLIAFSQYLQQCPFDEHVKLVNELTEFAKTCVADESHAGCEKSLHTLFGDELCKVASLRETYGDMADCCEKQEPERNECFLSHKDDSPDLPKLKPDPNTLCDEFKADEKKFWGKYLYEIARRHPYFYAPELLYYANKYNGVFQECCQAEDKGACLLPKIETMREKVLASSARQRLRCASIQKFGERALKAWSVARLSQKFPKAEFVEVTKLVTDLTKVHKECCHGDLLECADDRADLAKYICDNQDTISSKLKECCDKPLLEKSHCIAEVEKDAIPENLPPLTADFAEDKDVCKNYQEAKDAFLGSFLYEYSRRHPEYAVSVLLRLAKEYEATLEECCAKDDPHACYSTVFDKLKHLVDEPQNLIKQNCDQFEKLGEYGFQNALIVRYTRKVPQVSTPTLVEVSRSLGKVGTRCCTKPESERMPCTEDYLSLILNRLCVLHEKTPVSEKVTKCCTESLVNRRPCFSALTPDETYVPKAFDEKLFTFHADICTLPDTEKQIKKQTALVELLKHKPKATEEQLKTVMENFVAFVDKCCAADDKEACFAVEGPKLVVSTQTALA
Left-right determination factor 2 (Homo sapiens), sequence (O00292 whole entry, looked up): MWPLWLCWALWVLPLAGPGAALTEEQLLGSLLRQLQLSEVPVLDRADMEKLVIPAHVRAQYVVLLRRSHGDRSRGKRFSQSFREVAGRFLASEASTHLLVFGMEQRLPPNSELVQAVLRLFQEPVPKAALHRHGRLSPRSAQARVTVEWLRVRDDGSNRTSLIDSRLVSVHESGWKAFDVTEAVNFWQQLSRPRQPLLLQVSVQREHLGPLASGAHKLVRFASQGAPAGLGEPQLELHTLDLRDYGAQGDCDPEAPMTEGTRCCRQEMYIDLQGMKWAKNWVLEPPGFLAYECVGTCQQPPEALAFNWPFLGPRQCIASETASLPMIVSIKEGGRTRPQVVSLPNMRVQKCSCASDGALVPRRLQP
Torsin-1A-interacting protein 1 (Homo sapiens), sequence (Q5JTV8 whole entry, looked up): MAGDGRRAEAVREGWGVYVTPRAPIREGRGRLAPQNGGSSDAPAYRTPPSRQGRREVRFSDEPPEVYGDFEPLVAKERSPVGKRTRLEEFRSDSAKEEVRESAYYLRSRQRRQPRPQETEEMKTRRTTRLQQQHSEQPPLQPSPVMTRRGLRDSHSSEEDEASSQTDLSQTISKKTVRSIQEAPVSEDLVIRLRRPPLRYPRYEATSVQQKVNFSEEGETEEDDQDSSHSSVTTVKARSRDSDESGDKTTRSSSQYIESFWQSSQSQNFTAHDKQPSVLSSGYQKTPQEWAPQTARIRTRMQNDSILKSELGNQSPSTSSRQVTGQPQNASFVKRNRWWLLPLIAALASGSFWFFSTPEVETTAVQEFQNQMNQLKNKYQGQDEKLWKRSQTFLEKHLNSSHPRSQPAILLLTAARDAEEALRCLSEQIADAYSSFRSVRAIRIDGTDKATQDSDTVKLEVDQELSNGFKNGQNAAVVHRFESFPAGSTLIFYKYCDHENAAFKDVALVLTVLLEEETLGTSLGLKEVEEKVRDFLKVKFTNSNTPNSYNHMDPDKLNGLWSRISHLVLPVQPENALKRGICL
Alpha-bungarotoxin (Bungarus multicinctus), sequence (P60615 whole entry, looked up): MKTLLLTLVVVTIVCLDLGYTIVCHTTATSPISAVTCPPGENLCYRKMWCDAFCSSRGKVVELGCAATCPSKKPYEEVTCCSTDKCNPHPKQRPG

SMILES | composite z-score [1] | z-score [2] | composite z-score [3] | composite z-score [4] | composite z-score [5] | composite z-score [6] | composite z-score [7] | composite z-score [8] | composite z-score [9] | composite z-score [10] | composite z-score (Albumin (Bos taurus)) | composite Z-score [11] | composite z-score [12] | composite z-score [13] | composite z-score [14] | composite z-score [15] | composite z-score [16] | composite z-score (Sam68 (KHDRBS1)) | composite z-score [17] | composite z-score [18]
C=CC(=O)O[C@@H](Cc1ccccc1)[C@H]1C2C=CCCC=C2CN1Cc1cccc(Cl)c1 (stereo not given in full) | -2.98 | -1.08 | -0.195 | -0.82 | 0.484 | -0.148 | 0.0022 | -0.267 | -0.103 | -0.439 | -0.421 | 0.565 (inactive) | -0.0057 | -0.112 | -0.794 | -0.323 | -0.454 | -2.7 | -0.605 | -0.965
NC(=O)NCC#Cc1ccc2c(c1)[C@]1(C(=O)N2)[C@H](C(N)=O)[C@H]2C(=O)O[C@H](c3ccccc3)[C@H](c3ccccc3)N2[C@@H]1c1ccccc1OCCO | 1.04 | -0.771 | 0.375 | 0.425 | 0.356 | -0.124 | -0.0793 | 0.657 | 0.808 | 0.45 | 0.284 | 0.0219 (inactive) | 0.121 | -0.0762 | 0.175 | 0.841 | 0.519 | 0.978 | 0.543 | 0.936
CC(=O)NCCCC[C@@H]1NC(=O)[C@@H]2C[C@H](C(=O)NCc3ccc(F)cc3)[C@H](c3cccc(OCCO)c3)N2C1=O | 0.843 | -0.0901 | -0.0566 | -0.286 | 0.0377 | -0.0836 | 0.0469 | -0.183 | 0.436 | -0.86 | 0.188 | 0.328 (inactive) | -0.226 | 0.0383 | 0.659 | 1.07 | 0.19 | 0.506 | 0.174 | 0.474
[N-]=[N+]=NCc1ccccc1C[C@@]1(C(=O)O)N=C(c2ccc(OCCCO)cc2)O[C@@H]1c1ccccc1N=[N+]=[N-] | 1.42 | -1.25 | 0.101 | -0.281 | -0.222 | -0.0236 | -0.138 | -0.316 | 0.938 | 0.552 | 0.855 | 0.198 (inactive) | 0.328 | -0.0424 | 0.726 | 2.05 | 0.497 | 1.3 | -0.256 | 0.421
CCC#CCN(Cc1ccccc1Br)[C@H](/C=C/c1ccccc1)[C@@H](O)Cc1ccccc1 | -0.0687 | -2.58 | -0.635 | -0.481 | 0.402 | -0.152 | -0.138 | -0.326 | -0.613 | -0.0441 | -0.904 | 0.12 (inactive) | -0.132 | -0.145 | -0.225 | 0.301 | 0.162 | -1.13 | -1.16 | -0.779
COCCOC(=O)N1C(=O)[C@@]2(c3cc(C#CC4=CCCCC4)ccc31)[C@H](C(=O)NC[C@H](O)c1ccccc1)[C@H]1C(=O)O[C@H](c3ccccc3)[C@H](c3ccccc3)N1[C@@H]2c1ccccc1OCCO | 0.453 | -3.01 | 0.394 | 1.43 | 0.635 | 0.0246 | 0.443 | 0.216 | 0.814 | 2.18 | 0.648 | 0.155 (inactive) | 0.315 | -0.0311 | 0.358 | 1.11 | 0.474 | 1.3 | 0.239 | 1.09

Source: PubChem BioAssay
